# Values without a mark were called inactive.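 How the source made its calls: active = MAPPIT score above the 99th percentile of random reference set scores in the same batch; inactive = at or below it.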
# B1: Cyp12e1 (protein)
# chain: MLSTQWNANKQISRQIYQLCRGLAQKATAVNLEEAKPYADIPGPSKLQLIRAFLPGGLYKNLPVHEMFLDMNRQYGSIFRMPSVAGTDLVLTMNPQDYEVIFRNEGQYPYRRSFEVMDYFKRVHRREVFDGYDGLTSGNGPAWGKMRTAVNPILLQPRNAKLYMTNLVQVSDEFLERIRIIRDPVTQEMPDDFAVDIRHLVIESICSVALNTHLGLLGEQRNNKDIQKLVLALQDVVELGFQLDIMPAFWKYLPMPNFKKLMRSLDTITDFCYFHIGNALKRIEEDAKAGTLNEIGLETSLLEKLARFDRQTAVIIAMDLLFAGADPTLVTLGGILFSLSKSPDKQARLLEEIRGILPNKDSSLTIENMRNLPYLRACIKEGIRMYPIGPGTLRRMPHDVVLSGYRVVAGTDVGIAANYQMANMEQFVPKVREFIPERWLRDESNSHLVGETATPFMYLPFGFGPRSCAGKRIVDMMLEIAISRLVRNFKIGFDYPIENAFKAQFFVQPNIPFKFKFIERNE
# B2: Fs(2)Ket (protein)
# chain: MTSDIAMQLIAILEKTVSPDKNELLSAKNFLEQAAASNLPEFLKALSEILVNTANSAVARMAAGLQLKNHLTSKDEKVSQQYQDRWHQFPSEIRELIKNNILAALGTENTRPSCAAQCVAYVAVIELPINRWPMLIQTLVNKVVSEGSSEMHRESALEAIGYICQDIRFGVMENQSNDVLTAIIHGMRKVEPSNHVRLAATTALHNSLEFTKSNFEKDMERNFIMEVVCEATQCQDSQICVAALQCLVKIMTLYYQYMEPYMAQALFPITLAAMKSDNDAVALQGIEFWSNVCDEEIDLAIESQEATDQGRAPQRVSKHYARGALQFLTPVLVEKLTKQDECDDEDTWSPAKAASVCLMVLATCCEDEIVPHVLPFIKENIESPNWRFRDAAVMTFGSVLNGLETNTLKPLVEQAMPTLIRLMYDSSVIVRDTIAWTFGRICDIIPEAAINETYLQTLLECFVKSLKSEPRVAANVCWAFIGLSDAAWEAAVTNDGETPETYALSPYFEYIITQLLETTDRSDGAQANLRCAAYQALMDMIKNSPLDCYLVVQRTTLVILERLNQVMQMETQINNHSDRHQFNDLQSLLCATLQSVLRKVHEQDAPQISDAIMTALLTMFNSSAGKSGVVQEEAFLAVSTLVELLGAQFAKYMPAFKDFLVMGLKNFQEYQVCCAAVGLTGDIFRALKDLMVPYSNEIMTVLINNLTEPTIHRTVKPQVLSAFGDIALSIGNHFLPYLSMVLDMLRVASNLQTDANNFDMNEYINELRESILEAYTGIIQGLKGVDQTAHTDVMHMEPHLMHIISFIKRIAQEGDVSDSMLASAAGFIGDLCTSFGPRLYPLLDDAIITQFLAEGKRSKAQRTKMLCTWAVKEIKKINTQVITQ
# B3: CG9588 (protein)
# chain: MAAGTTTKERLERLINAKKQLEAQINRNGQILAANDNVGMSGPLVDAEGFPRNDIDVYQVRLARQTIICLQNDHKELMNQIQTLLNQYHSEIATTDPELVNRASALDLDSDRSPGGANITDLAPARAIVVVNLVSPDSPAERAGLCAGDAILRFGSINSGNFKGDLAQIGELVRNMQSQNVQLKVKRGEQQLDLILVPKTWSGRGLLGCNIVLPPEAMDH
# B4: numb (protein)
# chain: MGNSSSHTHEPLERGFTRGKFGDVKNGKSASFRFSKKSPKKMDRLRRSFRDSFRRRKDRVPESSKPHQWQADEEAVRSATCSFSVKYLGCVEVFESRGMQVCEEALKVLRQSRRRPVRGLLHVSGDGLRVVDDETKGLIVDQTIEKVSFCAPDRNHERGFSYICRDGTTRRWMCHGFLACKDSGERLSHAVGCAFAVCLERKQRRDKECGVTMTFDTKNSTFTRTGSFRQQTLTERLAMATVGTNERSVDGPGSAMPGPPAATVKPFNPFAIERPHATPNMLERQSSFRLSTIGSQSPFKRQMSLRINDLPSNADRQRAFLTAAAGNPMQTPLRSVSPIAEVSPAKSAGADPLSAAAVAADSVSQLCQELSQGLSLLTQTDALLAAGEDLNFNNNRSINQNIIAAEKQVQHVHSYAPPTAQVTPRVASTTPTYQTLHSQSPSRSEQSIETSTELPNAEQWLGHVVRSTSPAAPKRPTYLANVGRAQTLASGTGAAVGGGGPDDPFDAEWVANVAAAKQLSPDLPIPSTARSPLARHSTNPFISPPKAPAQSFQVQL
# B5: wat (protein)
# chain: MDDPKIMNIMNGMKSLEDHCQLISDVKDESPMQMFYKDKGVFLTGGTGFFGKIIIEKLLRVTEVGQIYLLIRTKKGKDAFARIEDLFNDPVFAKMKQVNPKYRCQITIISGDCSLPGLGISADERETIMENVNIVLHSAATVRFDEKLKMAIAINVHGTKEIIKLAKEIVNLKALVHVSTAFAHCNMRHIQERFYSGTMSGENAFKLSECLDEHTLNTLTPTIIKGYPNTYTFTKVLAENVVQQSAQNLPVTIFRPGIVITTYREPVTGWIDNMYGPCGVIVGIGSGVLRVFTGDMDNKAHIVPVDMCVNALLASAWDIARNKYETPPIYNYVPDAENMVTWRRYMEDGFEYGCDIPMRKSIWYPRFTIVPHMWQYHILCFLYHTLPALVMDAIMVIIGKKPRMMKIYRKIHKLSNVLKYFSSNEFRFDNDNVRKLTEKLDDRDKRLFAFDMRDLDWTNLFRVSLYGLRLYVVKDDPSNIPESIKRYERLKVLHYTTLAVFYALAAWALYALLKLFL
# B6: Vha16-1 (protein)
# chain: MSSEVSSDNPIYGPFFGVMGAASAIIFSALGAAYGTAKSGTGIAAMSVMRPELIMKSIIPVVMAGIIAIYGLVVAVLIAGALEEPSKYSLYRGFIHLGAGLAVGFSGLAAGFAIGIVGDAGVRGTAQQPRLFVGMILILIFAEVLGLYGLIVAIYLYTK
# Experiments:
# Test in all cases: MAPPIT interaction score (arbitrary units); higher = stronger binary interaction signal, active = hit call of the paper
# [1] = biological target: Pak3; settings: MAPPIT configuration: N-C; pair source set: RRS
# [2] = biological target: PCID2; settings: MAPPIT configuration: N-N; pair source set: Lit-BS-16
# [3] = biological target: PGRP-LE; settings: MAPPIT configuration: N-N; pair source set: Curagen_low_conf
# [4] = biological target: Past1; settings: MAPPIT configuration: N-N; pair source set: Lit-BM-16
# [5] = biological target: Rm62; settings: MAPPIT configuration: N-N; pair source set: Curagen_high_conf
# [6] = biological target: ktub; settings: MAPPIT configuration: N-N; pair source set: Curagen_high_conf
# [7] = biological target: mira; settings: pair source set: Lit-BM-16
# [8] = biological target: PIG-C; settings: MAPPIT configuration: N-C; pair source set: screen_3
# [9] = biological target: Tsp96F; settings: MAPPIT configuration: N-C; pair source set: screen_4
# 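Further: HEK293T cells with Epo stimulation, STAT-responsive firefly luciferase reporter, fold induction versus unstimulated cells divided by the larger fold induction of two negative controls lacking either bait or prey.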
binder,measurement,setting,value
B1,MAPPIT interaction score,[1],2.68
B2,MAPPIT interaction score,[2],0.0886
B3,MAPPIT interaction score,[3],0.614
B4,MAPPIT interaction score,[4],0.0235
same,MAPPIT interaction score,[5],-0.368
same,MAPPIT interaction score,[6],-1.3
same,MAPPIT interaction score,[7]; MAPPIT configuration: N-C,1.17
same,MAPPIT interaction score,[7]; MAPPIT configuration: N-N,-0.252
B5,MAPPIT interaction score,[8],1.02
B6,MAPPIT interaction score,[8],0.119
same,MAPPIT interaction score,[9],0.231
